According to PubChem BioAssay (NCATS):
Results filed as inconclusive are left out. Where a call stands in place of a potency, no number is given. Calls of active or inactive are those of the source. Calls follow the shape of the dose curve; as a rule, active = well fitted cell-killing curve with a large enough effect; inconclusive = small, poorly fitted or top-dose-only effect, or effect the other way; inactive = flat fitted curve, though single readings scatter.

The compounds below were run on CAOV3 (assay: Primary qHTS to identify gynecologic anti-cancer compounds using libraries of approved drugs and bioactive compounds (AID 1345084; also: nearly all actives have a fitted effect of over 55% in size)). Details: Gynecologic cancer cell panel viability, ATPlite luminescence, 48 h; series mostly up to 57.5 µM.
Description: National Center for Advancing Translational Sciences [NCATS] Assay Overview: Chemotherapeutic drug responses vary from cancer to cancer and from patient to patient. These variations could be caused by a number of factors including patient genomic background, tumor mutations, tumor heterogeneity, and aspects of drug treatment. Chemotherapeutic drug resistance is also a common issue and can lead to ineffective treatment and patient death. Here we have profiled the cell killing effects of thousands of compounds to characterize the responses in three gynecological cancers, identify cancer-selective compounds, and understand the diversity of responses to these compounds from pan-cancer suppressors to single cell line selective compounds. In this assay, we screened a 7,914 compound drug library that included approved drug and bioactive compounds in six ovarian, three cervical, and […] placental cancer cell lines using the ATPlite assay for cell viability. […] The cervical cancer cell lines included HeLa, Ca Ski, and C-33 A. The placental cancer cell lines included JEG-3. HEK 293T cells were used as the control cell line to determine the selectivity index. ATPlite is a luminescence based assay reliant on the conversion of a luciferase substrate to light in the presence of ATP. As a cytotoxic compound will suppress growth and decrease the number of cells, the concentration of ATP will decrease, and less light signal will be detected in the well.
Assay Protocol Summary: 1,000 cells in 4 uL of media were dispensed into white, solid bottom 1536-well plates using a Multidrop Combi (Thermo Scientific). The Assay plates were incubated for 16 hours at 37 C with 5% CO2 in assay plates, followed by the addition of 23 nL of DMSO or drug dissolved in DMSO. Each compound was assayed in five concentrations (0.092, 0.46, 2.3, 11.5, and 57.5 uM), using the automated Wako 1536 Pin Tool workstation and incubated at 37 C with 5% CO2 48 hours. 4 uL of ATPlite, the ATP monitoring reagent, was then added to the each well of the assay plates using the Multidrop Combi reagent dispenser followed by incubation for 15 minutes at room temperature. The resulting luminescence was measured using the ViewLux plate reader.
Potency is read from the fitted curve at half-maximal effect.

| Structure (SMILES) | Potency |
| --- | --- |
| Nc1nc(N)c(-c2ccccc2)s1 | inactive |
| COc1ccc(CCN(C)CCCN2CCc3cc(OC)c(OC)cc3CC2=O)cc1OC | inactive |
| CC(C)(C)NC[C@H](O)COc1cccc2c1CCCC2=O | inactive |
| C[N+]1(CC2COC(c3ccccc3)(C3CCCCC3)O2)CCCCC1 (stereo not given) | inactive |
| Cc1cccc(C)c1NC(=O)c1ccccc1C(=O)O | inactive |
| Cc1nc(-c2ccc(Cl)cc2)oc1COC(C)(C)C(=O)O | inactive |
| CC(C)(C)NCC(O)COc1cccc2c1C[C@H](O)[C@H](O)C2 (stereo not given in full) | inactive |
| O=c1[nH]c(=O)n([C@H]2C[C@H](O)[C@@H](CO)O2)cc1F | 1.58 µM (active) |
| CCCCCCCCCCCCCC(=O)OC(C)C | inactive |
| CCCCCCCCOc1ccc(C(=O)c2ccccc2)c(O)c1 | inactive |
| CCCCCCCCCCCCCCCCO | inactive |
| COc1ccc(CN(CCN(C)C)c2ncccn2)cc1 | inactive |
| O=C(NC1CCN(CCc2c[nH]c3ccccc23)CC1)c1ccccc1 | inactive |
| N/C(=N\N=C\c1ccc(Cl)cc1)N/N=C/c1ccc(Cl)cc1 | inactive |
| Oc1ccccc1C=NCc1ccccc1 | inactive |
| CCN(CC)CCOC(=O)C1(c2ccccc2)CCCC1 | inactive |
| CC(=O)Oc1ccc(C)cc1 | inactive |
| CC(=O)N[C@@H](CCC(=O)O)C(=O)O | inactive |
| CC(=O)Nc1ncc([N+](=O)[O-])s1 | inactive |
| Cc1cn([C@H]2C[C@H](F)[C@@H](CO)O2)c(=O)[nH]c1=O | inactive |

| Structure (SMILES) | Potency |
| --- | --- |
| CO[C@]12C[C@@H](COC(=O)c3cncc(Br)c3)CN(C)[C@@H]1Cc1cn(C)c3cccc2c13 | inactive |
| CCOC(=O)Nc1ccc2c(c1)N(C(=O)CCN1CCOCC1)c1ccccc1S2 | inactive |
| C/C=C/C=N/NC(=O)c1ccncc1 | inactive |
| O=S(=O)(O)c1ccc(O)cc1 | inactive |
| CC[N+](C)(CC)CCOC(=O)C(O)(c1ccccc1)C1CCCCC1 (stereo not given) | inactive |
| CCc1oc2ccccc2c1C(=O)c1cc(Br)c(O)c(Br)c1 | inactive |
| O=C(O)C1(C(=O)O)CCC1.[NH2-].[NH2-].[Pt+2] | inactive |
| Cc1c[nH]c2ccccc12 | inactive |
| CN1CCN(c2c(F)cc3c(=O)c(C(=O)O)cn4c3c2SCC4)CC1 | inactive |
| COc1ccc(S(=O)(=O)N2c3ccc(Cl)cc3[C@@](O)(c3ccccc3Cl)[C@H]2C(=O)N2CCC[C@@H]2C(N)=O)cc1OC | inactive |
| COc1cc(C(=O)NCc2ccc(OCCN(C)C)cc2)cc(OC)c1OC | inactive |
| CCCCCCCCCCCCCCC[C@H](O)[C@@H](N)CO | inactive |
| NC1CCN(c2nc3c(cc2F)c(=O)c(C(=O)O)cn3-c2ccc(F)cc2F)C1 (stereo not given) | inactive |
| N[C@H](C(=O)O)[C@@H](O)c1ccc(O)c(O)c1 | inactive |
| O=C(O)C(Cc1cc(I)c(O)c(I)c1)c1ccccc1 (stereo not given) | inactive |
| CCCN(CCc1cccs1)[C@H]1CCc2c(O)cccc2C1 | inactive |
| C[C@@H](O)[C@H]1C(=O)N2C(C(=O)O)=C(S[C@@H]3CN[C@H](CNS(N)(=O)=O)C3)[C@H](C)[C@H]12 | inactive |
| O=C(Nc1ncc([N+](=O)[O-])s1)c1cccs1 | inactive |
| O=[N+]([O-])c1ccc(/C=N\O)o1 | inactive |
| CN1CCN(CCC(=O)N2c3ccccc3Sc3ccc(C(F)(F)F)cc32)CC1 | 22.4 µM (active) |
